Results filed as inconclusive are left out. Active and inactive are the calls of the source. The calls were made as follows, unless noted: active = hit-call score of the fitted dose curve at least 0.9, where 1 is the maximum; inactive = score below 0.9.
Legend:
[1] = molecular target: X-box-binding protein 1 (Homo sapiens) (UniProt P17861); assay: ATG_Xbp1_CIS: Attagene CIS-FACTORIAL HepG2 Assay for human X-box Binding Protein 1 (XBP1) (AID 2282972); settings: HepG2 XBP1 cis-element reporter, Attagene multiplex; actives raise or lower the signal
Sequence of X-box-binding protein 1 (Homo sapiens) (P17861 whole entry, looked up, the tested form may be a part): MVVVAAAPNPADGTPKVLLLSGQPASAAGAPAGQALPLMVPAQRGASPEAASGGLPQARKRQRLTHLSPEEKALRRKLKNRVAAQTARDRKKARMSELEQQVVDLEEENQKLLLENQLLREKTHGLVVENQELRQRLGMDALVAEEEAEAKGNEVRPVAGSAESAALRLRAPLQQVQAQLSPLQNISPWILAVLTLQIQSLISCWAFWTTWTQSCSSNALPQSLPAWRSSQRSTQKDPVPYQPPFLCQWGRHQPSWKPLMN
Procedure, shortened: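 Fluorescence-labelled cDNA fragments from reporter transcripts, separated by capillary electrophoresis, give the signal. Source: HepG2 cells transfected with promoter-driven reporter units, harvested 24 h post-dose. DMSO served as reference for bidirectional curve fitting.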

[2] = ATG_M_19_TRANS: Attagene TRANS-FACTORIAL HepG2 Assay for M19 Transcription Factor (Internal Marker) (AID 2282974; active = hit-call score of the fitted dose curve at least 0.9, where 1 is the maximum); settings: HepG2 Attagene TRANS-FACTORIAL M19 internal marker reporter
Procedure, shortened: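 24 h chemical exposure of transiently transfected HepG2 (MRTU library). RNA → oligo(dT) RT → PCR → 6-FAM labelling → HpaI cut → CE fluorescence. Positive-direction fit vs DMSO baseline; background internal-marker readout.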

[3] = molecular target: Glucocorticoid receptor (Homo sapiens) (UniProt P04150); assay: ATG_GR_TRANS: Attagene TRANS-FACTORIAL HepG2 Assay for human Glucocorticoid Receptor (GR) (AID 2282978; active = hit-call score of the fitted dose curve at least 0.9, where 1 is the maximum;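 also: activators score as hits since higher reporter transcript over DMSO is fitted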); settings: HepG2 Attagene TRANS GR reporter, mRNA transcription
Sequence of Glucocorticoid receptor (Homo sapiens) (P04150 whole entry, looked up, the tested form may be a part): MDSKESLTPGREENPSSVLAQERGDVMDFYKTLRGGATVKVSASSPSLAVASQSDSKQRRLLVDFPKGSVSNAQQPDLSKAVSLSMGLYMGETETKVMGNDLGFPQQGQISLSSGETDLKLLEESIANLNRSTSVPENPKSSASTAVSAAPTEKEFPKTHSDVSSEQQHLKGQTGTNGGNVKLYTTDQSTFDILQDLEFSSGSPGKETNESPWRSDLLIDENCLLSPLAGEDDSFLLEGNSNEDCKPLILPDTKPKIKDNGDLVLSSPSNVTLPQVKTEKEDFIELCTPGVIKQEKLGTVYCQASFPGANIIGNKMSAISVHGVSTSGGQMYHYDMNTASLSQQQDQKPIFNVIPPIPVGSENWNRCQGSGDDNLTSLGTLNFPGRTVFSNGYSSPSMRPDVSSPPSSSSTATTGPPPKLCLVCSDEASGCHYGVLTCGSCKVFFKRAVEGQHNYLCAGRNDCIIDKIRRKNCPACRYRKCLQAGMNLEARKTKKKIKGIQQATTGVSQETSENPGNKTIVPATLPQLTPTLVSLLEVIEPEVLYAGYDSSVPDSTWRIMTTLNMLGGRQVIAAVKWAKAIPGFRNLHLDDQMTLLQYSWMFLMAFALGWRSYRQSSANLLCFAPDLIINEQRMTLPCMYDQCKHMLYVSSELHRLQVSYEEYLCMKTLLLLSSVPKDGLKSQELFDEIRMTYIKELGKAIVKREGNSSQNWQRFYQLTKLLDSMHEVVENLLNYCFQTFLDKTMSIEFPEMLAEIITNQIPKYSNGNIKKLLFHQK
Procedure, shortened: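 Transient MRTU transfection of HepG2 (GAL4-UAS reporters, exogenous NR-GAL4 chimeras), 24 h dosing. Readout: reporter transcript via RT-PCR + capillary electrophoresis fluorescence. Positive direction vs DMSO baseline.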

[4] = molecular target: Oxysterols receptor LXR-beta (Homo sapiens) (UniProt P55055); assay: ATG_LXRb_TRANS: Attagene TRANS-FACTORIAL HepG2 Assay for human Liver X Receptor beta (LXRb) (AID 2282981; active = hit-call score of the fitted dose curve at least 0.9, where 1 is the maximum); settings: HepG2 Attagene TRANS GAL4-LXRb reporter, mRNA
Procedure, shortened: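 HepG2 cells transiently transfected with GAL4-UAS reporter units for chimeric NR-Gal4 proteins, dosed for 24 h. Reporter transcripts measured by RT-PCR and capillary electrophoresis; gain-of-signal fitting relative to DMSO.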

[5] = molecular target: Hepatocyte nuclear factor 4-alpha (Homo sapiens) (UniProt P41235); assay: ATG_HNF4a_TRANS: Attagene TRANS-FACTORIAL HepG2 Assay for human Hepatocyte Nuclear Factor 4 alpha (HNF4a) (AID 2282982; active = hit-call score of the fitted dose curve at least 0.9, where 1 is the maximum); settings: HepG2 HNF4a transactivation reporter, mRNA readout
Sequence of Hepatocyte nuclear factor 4-alpha (Homo sapiens) (P41235 whole entry, looked up, the tested form may be a part): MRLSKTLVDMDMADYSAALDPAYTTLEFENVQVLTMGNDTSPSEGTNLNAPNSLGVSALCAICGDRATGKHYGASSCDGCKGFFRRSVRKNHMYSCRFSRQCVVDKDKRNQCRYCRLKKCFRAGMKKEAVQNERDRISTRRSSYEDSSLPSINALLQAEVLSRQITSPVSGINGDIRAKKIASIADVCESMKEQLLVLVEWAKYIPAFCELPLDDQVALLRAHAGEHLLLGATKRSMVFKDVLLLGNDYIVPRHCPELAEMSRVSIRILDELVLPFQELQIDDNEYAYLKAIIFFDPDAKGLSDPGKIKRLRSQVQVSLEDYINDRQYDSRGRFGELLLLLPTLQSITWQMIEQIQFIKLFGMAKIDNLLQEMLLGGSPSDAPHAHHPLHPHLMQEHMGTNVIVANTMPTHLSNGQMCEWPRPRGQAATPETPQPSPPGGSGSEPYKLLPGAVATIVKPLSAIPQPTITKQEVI
Procedure, shortened: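 HepG2 cells transiently transfected with HNF4a-Gal4 chimera and GAL4-UAS reporter units, dosed for 24 h. Reporter mRNA measured by RT-PCR, fluorescent primer extension and capillary electrophoresis; gain-of-signal fitted relative to DMSO.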

[6] = ATG_M_32_TRANS: Attagene TRANS-FACTORIAL HepG2 Assay for M32 Transcription Factor (Internal Marker) (AID 2282984; active = hit-call score of the fitted dose curve at least 0.9, where 1 is the maximum;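 also: transcript level of a background control reporter unit measured by RT-PCR and capillary electrophoresis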); settings: HepG2 Attagene TRANS M32 internal marker reporter
Procedure, shortened: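 HepG2 cells transiently transfected with GAL4-UAS reporter units, dosed for 24 hours. Reporter mRNA quantified by RT-PCR, 6-FAM labelling, HpaI digestion and capillary electrophoresis; internal-marker signal fitted upward relative to DMSO.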

[7] = molecular target: Transcriptional activator Myb (Homo sapiens) (UniProt P10242); assay: ATG_Myb_CIS: Attagene CIS-FACTORIAL HepG2 Assay for human Myeloblastosis (Myb) Proto-Oncogene Transcription Factor (AID 2282986); settings: HepG2 Attagene CIS-FACTORIAL Myb reporter transcription; actives raise or lower the signal
Sequence of Transcriptional activator Myb (Homo sapiens) (P10242 whole entry, looked up): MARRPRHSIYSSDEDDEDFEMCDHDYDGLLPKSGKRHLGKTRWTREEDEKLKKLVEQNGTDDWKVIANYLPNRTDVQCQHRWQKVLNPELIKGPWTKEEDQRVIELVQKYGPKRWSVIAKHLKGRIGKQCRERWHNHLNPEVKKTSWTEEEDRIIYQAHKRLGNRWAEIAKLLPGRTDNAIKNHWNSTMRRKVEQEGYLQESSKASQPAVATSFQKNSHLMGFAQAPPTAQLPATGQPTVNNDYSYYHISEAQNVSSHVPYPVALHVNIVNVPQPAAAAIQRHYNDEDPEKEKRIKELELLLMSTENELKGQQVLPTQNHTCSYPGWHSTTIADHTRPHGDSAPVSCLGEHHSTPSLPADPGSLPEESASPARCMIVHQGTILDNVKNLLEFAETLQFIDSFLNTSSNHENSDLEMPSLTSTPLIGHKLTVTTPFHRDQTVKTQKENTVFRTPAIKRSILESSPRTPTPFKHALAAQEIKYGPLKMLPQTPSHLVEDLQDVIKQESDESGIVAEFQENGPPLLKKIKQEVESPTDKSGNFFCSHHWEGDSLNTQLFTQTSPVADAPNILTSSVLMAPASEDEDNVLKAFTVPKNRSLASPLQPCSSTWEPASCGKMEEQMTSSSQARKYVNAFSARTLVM
Procedure, shortened: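 HepG2, transient MRTU transfection (cis-element promoters, endogenous TF activity), 24 h compound exposure. Readout: reporter mRNA via RT-PCR, 6-FAM labeling, HpaI digest, capillary electrophoresis. Gain/loss fit vs DMSO.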

[8] = molecular target: Nuclear respiratory factor 1 (Homo sapiens) (UniProt Q16656); assay: ATG_NRF1_CIS: Attagene CIS-FACTORIAL HepG2 Assay for human Nuclear Respiratory Factor 1 (NRF1) Orphan Gene (AID 2282987); settings: HepG2 NRF1 cis-element reporter, Attagene multiplex; actives raise or lower the signal
Sequence of Nuclear respiratory factor 1 (Homo sapiens) (Q16656 whole entry, looked up): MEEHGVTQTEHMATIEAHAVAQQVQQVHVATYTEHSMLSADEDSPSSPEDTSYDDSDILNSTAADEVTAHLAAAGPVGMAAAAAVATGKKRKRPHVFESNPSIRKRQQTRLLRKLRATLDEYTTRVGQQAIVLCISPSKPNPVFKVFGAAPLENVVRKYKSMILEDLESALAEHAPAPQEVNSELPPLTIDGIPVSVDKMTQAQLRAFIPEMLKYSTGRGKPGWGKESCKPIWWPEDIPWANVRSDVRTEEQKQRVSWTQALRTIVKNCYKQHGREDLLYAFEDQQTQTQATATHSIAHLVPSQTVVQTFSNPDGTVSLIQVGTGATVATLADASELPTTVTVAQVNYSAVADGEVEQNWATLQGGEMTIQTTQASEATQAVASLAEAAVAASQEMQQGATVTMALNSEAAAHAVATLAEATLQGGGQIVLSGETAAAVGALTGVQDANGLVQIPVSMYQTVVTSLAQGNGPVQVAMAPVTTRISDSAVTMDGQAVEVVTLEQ
Procedure, shortened: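 Endogenous NRF1-driven reporter transcription measured in transiently transfected human HepG2 liver cells. Readout: reporter mRNA by RT-PCR and capillary electrophoresis with fluorescence detection, 24 h post-dosing. Gain or loss of signal fitted relative to DMSO baseline.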

[9] = molecular target: Myc proto-oncogene protein (Homo sapiens) (UniProt P01106); assay: ATG_Myc_CIS: Attagene CIS-FACTORIAL HepG2 Assay for human Myelocytomatosis (Myc) Proto-Oncogene Transcription Factor (AID 2282990); settings: HepG2, Attagene cis-reporter transcription factor activity; actives raise or lower the signal
Sequence of Myc proto-oncogene protein (Homo sapiens) (P01106 whole entry, looked up): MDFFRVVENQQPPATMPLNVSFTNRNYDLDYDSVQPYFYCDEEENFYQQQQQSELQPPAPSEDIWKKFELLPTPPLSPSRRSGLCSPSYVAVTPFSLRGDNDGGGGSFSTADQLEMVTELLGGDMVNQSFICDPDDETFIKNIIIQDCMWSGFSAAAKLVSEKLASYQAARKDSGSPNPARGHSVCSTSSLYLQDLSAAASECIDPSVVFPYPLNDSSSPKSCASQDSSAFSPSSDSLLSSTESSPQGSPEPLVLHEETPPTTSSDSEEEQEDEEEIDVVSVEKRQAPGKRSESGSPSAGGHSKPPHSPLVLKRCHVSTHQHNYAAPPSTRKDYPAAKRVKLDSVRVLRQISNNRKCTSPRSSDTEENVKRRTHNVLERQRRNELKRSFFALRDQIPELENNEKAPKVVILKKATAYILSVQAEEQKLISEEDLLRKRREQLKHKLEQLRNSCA
Procedure, shortened: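 Transiently transfected HepG2 cells bearing cis-promoter reporter units for endogenous transcription factors; 24 h exposure. Reporter mRNA measured by RT-PCR, 6-FAM primer extension, HpaI cut and capillary electrophoresis; bidirectional fit relative to DMSO.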

[10] = ATG_NRF2_ARE_CIS: Attagene CIS-FACTORIAL HepG2 Assay for human Nuclear Factor Erythroid 2 Related Factor 2 (NFR2) response to Antioxidant Response Elements (ARE) (AID 2282992); settings: HepG2 Attagene ARE/NRF2 reporter, transcription factor activity; actives raise or lower the signal
Procedure, shortened: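 Multiplexed reporter mRNA profiling in HepG2 after a 24 h chemical exposure. Curves fitted in both directions relative to DMSO negative control.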

[11] = molecular target: Oxysterols receptor LXR-alpha (Homo sapiens) (UniProt Q13133); assay: ATG_LXRa_TRANS: Attagene TRANS-FACTORIAL HepG2 Assay for human Liver X Receptor alpha (LXRa) (AID 2282980; active = hit-call score of the fitted dose curve at least 0.9, where 1 is the maximum); settings: HepG2 Attagene TRANS reporter, LXRa transactivation
Sequence of Oxysterols receptor LXR-alpha (Homo sapiens) (Q13133 whole entry, looked up, the tested form may be a part): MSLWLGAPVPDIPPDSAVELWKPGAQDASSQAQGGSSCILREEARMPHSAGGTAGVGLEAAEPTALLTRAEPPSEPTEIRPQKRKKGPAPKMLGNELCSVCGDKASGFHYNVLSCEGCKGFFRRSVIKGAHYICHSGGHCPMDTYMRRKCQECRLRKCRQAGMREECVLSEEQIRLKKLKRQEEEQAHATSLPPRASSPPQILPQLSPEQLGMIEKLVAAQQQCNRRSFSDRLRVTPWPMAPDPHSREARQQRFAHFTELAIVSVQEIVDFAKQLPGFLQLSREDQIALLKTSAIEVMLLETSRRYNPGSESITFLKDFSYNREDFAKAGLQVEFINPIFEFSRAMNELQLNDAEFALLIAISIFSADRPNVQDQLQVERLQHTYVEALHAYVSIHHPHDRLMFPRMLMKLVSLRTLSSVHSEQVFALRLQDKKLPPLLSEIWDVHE
Procedure, shortened: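 In this multiplexed TRANS system, compounds act on HepG2 cells carrying GAL4-UAS reporter units and a receptor-GAL4 fusion for 24 h. Induced reporter RNA is amplified, fluorescently labelled and sized by capillary electrophoresis, with DMSO as baseline.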

[12] = molecular target: Nuclear receptor subfamily 4 group A member 2 (Homo sapiens) (UniProt P43354); assay: ATG_NURR1_TRANS: Attagene TRANS-FACTORIAL HepG2 Assay for human Nuclear Receptor Related Protein 1 (NURR1) (AID 2282985; active = hit-call score of the fitted dose curve at least 0.9, where 1 is the maximum); settings: HepG2 Attagene TRANS reporter, mRNA readout
Sequence of Nuclear receptor subfamily 4 group A member 2 (Homo sapiens) (P43354 whole entry, looked up, the tested form may be a part): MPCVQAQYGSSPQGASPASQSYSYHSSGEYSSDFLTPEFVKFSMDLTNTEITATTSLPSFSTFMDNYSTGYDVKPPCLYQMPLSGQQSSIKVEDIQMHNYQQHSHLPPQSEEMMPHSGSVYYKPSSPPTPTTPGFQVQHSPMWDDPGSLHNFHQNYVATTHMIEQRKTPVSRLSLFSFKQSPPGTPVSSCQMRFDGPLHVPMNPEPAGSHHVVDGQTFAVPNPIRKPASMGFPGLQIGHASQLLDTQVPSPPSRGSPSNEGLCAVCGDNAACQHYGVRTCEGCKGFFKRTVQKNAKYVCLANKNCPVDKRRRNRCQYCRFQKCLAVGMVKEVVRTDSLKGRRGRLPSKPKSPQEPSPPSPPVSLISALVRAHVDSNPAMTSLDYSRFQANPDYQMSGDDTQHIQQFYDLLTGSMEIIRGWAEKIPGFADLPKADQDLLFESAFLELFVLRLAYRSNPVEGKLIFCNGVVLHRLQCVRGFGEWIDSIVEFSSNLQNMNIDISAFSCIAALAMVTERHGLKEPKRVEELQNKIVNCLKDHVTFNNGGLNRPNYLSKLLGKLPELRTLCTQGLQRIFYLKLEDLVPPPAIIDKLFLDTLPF
Procedure, shortened: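 HepG2 cells transiently transfected with NURR1-Gal4 chimera and GAL4-UAS reporter units; after 24 hr compound exposure, reporter mRNA quantified by RT-PCR and capillary electrophoresis; gain of signal fitted against DMSO.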

[13] = ATG_NFI_CIS: Attagene CIS-FACTORIAL HepG2 Assay for human Nuclear Factor I (NFI) (AID 2282989); settings: HepG2 cis-regulatory reporter, NFI response element transcription; actives raise or lower the signal
Procedure, shortened: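 Endogenous TF activity in HepG2 cells transiently transfected with cis-element-driven multiplexed reporter units, read 24 h after dosing. Reporter mRNA quantified by RT-PCR, 6-FAM labelling, HpaI digestion and capillary electrophoresis; bidirectional fit versus DMSO.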

[14] = ATG_NF_kB_CIS: Attagene CIS-FACTORIAL HepG2 Assay for human Nuclear Factor Kappa B (NF-kB) (AID 2282991); settings: HepG2 Attagene cis-factorial NF-kB reporter mRNA; actives raise or lower the signal
Procedure, shortened: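 Read-out: reporter transcript levels quantified by RT-PCR plus capillary electrophoresis of 6-FAM-labelled, HpaI-cut fragments. Transfected HepG2 cells, 24 h compound exposure, endogenous NF-kB-driven cis element; gain or loss scored versus DMSO.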

[15] = molecular target: Bile acid receptor (Homo sapiens) (UniProt Q96RI1); assay: ATG_FXR_TRANS: Attagene TRANS-FACTORIAL HepG2 Assay for Farnesoid X Receptor (FXR) (AID 2282979; active = hit-call score of the fitted dose curve at least 0.9, where 1 is the maximum;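 also: hits raise reporter mRNA above DMSO so AC50 marks FXR activation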); settings: HepG2 Attagene TRANS FXR-GAL4 reporter transcription
Sequence of Bile acid receptor (Homo sapiens) (Q96RI1 whole entry, looked up, the tested form may be a part): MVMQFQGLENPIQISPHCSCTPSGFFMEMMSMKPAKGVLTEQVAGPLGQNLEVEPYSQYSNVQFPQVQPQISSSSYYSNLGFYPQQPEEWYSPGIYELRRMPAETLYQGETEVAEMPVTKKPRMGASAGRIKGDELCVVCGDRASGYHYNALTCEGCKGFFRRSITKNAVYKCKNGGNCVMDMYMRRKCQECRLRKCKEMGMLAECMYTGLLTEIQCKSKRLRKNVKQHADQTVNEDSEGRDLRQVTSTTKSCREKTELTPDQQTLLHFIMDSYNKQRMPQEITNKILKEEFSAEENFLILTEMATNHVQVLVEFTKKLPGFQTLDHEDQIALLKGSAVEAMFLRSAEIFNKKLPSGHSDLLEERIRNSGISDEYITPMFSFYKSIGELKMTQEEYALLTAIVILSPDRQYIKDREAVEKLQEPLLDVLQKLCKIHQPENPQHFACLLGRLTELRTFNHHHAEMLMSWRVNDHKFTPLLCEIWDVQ
Procedure, shortened: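 After 24 h chemical treatment of transfected HepG2 cells, GAL4-UAS reporter transcripts driven by an exogenous FXR-GAL4 fusion were measured by RT-PCR and capillary electrophoresis. Increases over DMSO were fitted.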

[16] = ATG_M_06_TRANS: Attagene TRANS-FACTORIAL HepG2 Assay for M06 Transcription Factor (Internal Marker) (AID 2282983; active = hit-call score of the fitted dose curve at least 0.9, where 1 is the maximum); settings: HepG2 Attagene TRANS M06 internal marker reporter
Procedure, shortened: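 Internal-marker background readout from a multiplexed TRANS reporter system in HepG2; 24 h dosing; mRNA induction quantified by RT-PCR plus capillary electrophoresis fluorescence; DMSO as negative control and baseline.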

[17] = ATG_GAL4_TRANS: Attagene TRANS-FACTORIAL HepG2 Assay for GAL4 (Internal Marker) (AID 2282976; active = hit-call score of the fitted dose curve at least 0.9, where 1 is the maximum); settings: HepG2 Attagene TRANS GAL4 internal marker reporter
Procedure, shortened: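 Liver HepG2 line bearing multiplexed GAL4-UAS reporter constructs; 24 h chemical treatment. Transcripts were quantified as fluorescent fragments on capillary electrophoresis after RT-PCR and HpaI cut, with activity fitted upward from DMSO.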

[18] = molecular target: Estrogen-related receptor gamma (Homo sapiens) (UniProt P62508); assay: ATG_ERRg_TRANS: Attagene TRANS-FACTORIAL HepG2 Assay for human Estrogen-Related Receptor gamma (ERRg) (AID 2282977; active = hit-call score of the fitted dose curve at least 0.9, where 1 is the maximum;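 also: hits increase reporter signal over DMSO so potencies reflect activators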); settings: HepG2 Attagene TRANS reporter, ERRg transactivation
Procedure, shortened: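 HepG2 cells transiently transfected with multiplexed GAL4-UAS reporter units driven by chimeric NR-Gal4 proteins; 24 h exposure. Reporter mRNA quantified by RT-PCR, fluorescent labelling, HpaI digestion and capillary electrophoresis; gain of signal vs DMSO.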

Measured: AC50

Cc1cc(Cl)ccc1O
active: [10] 37.1 µM
inactive: [1] | [2] | [3] | [4] | [5] | [6] | [7] | [8] | [9]

Oc1c(Br)cc(Br)cc1Br
active: [1] 42 µM | [10] 26.9 µM
not listed: [3] | [4] | [15] | [16] | [17] | [18]
inactive: all other assays above

COP(=S)(OC)Oc1cc(Cl)c(I)cc1Cl
inactive: [2] | [15] | [11] | [4] | [5] | [12] | [9]
active: [1] 38.6 µM | [8] 55.6 µM | [13] 29.1 µM | [14] 55.6 µM | [10] 8.28 µM

CC(C)(COCC1CO1)COCC1CO1 (configuration not stated)
inactive: [1] | [2] | [15] | [5] | [7] | [8] | [13] | [9] | [14]

CC(C)[C@@H](Nc1ccc(C(F)(F)F)cc1Cl)C(=O)OC(C#N)c1cccc(Oc2ccccc2)c1 (some centres not stated)
active: [10] 17.1 µM
not listed: [3] | [4] | [6] | [11] | [16] | [17] | [18]
inactive: all other assays above

CCC[CH2][Sn]([CH2]CCC)([CH2]CCC)[CH2]CCC
active: [12] 0.497 µM | [13] 17.3 µM | [10] 5.43 µM
inactive: [1] | [2] | [3] | [11] | [4] | [7] | [8] | [9]

CN(N=O)c1ccc([N+](=O)[O-])cc1
inactive: [1] | [2] | [6] | [12] | [7] | [8] | [13] | [9] | [14]

O=C(NC(=O)c1c(F)cccc1F)Nc1ccc(Cl)cc1
inactive: [1] | [2] | [11] | [5] | [16] | [12] | [7] | [8] | [13] | [9]

OC(Cc1ccccc1Cl)(Cn1[nH]cnc1=S)C1(Cl)CC1 (configuration not stated)
active: [1] 100 µM | [10] 12.1 µM
inactive: [2] | [15] | [11] | [12] | [7] | [8] | [13] | [9]

Fc1cccc(Cl)c1CCl
active: [10] 26.3 µM
not listed: [4] | [5] | [12] | [14] | [15] | [17] | [18]
inactive: all other assays above

CCOP(=S)(OCC)Oc1ccc(Cl)cc1Cl
active: [10] 43.7 µM
not listed: [3] | [4] | [14] | [15] | [17] | [18]
inactive: all other assays above

O=C(NC(=O)c1c(F)cccc1F)Nc1cc(Cl)c(Oc2ncc(C(F)(F)F)cc2Cl)c(Cl)c1
inactive: [1] | [2] | [15] | [16] | [7] | [8] | [9]
active: [10] 31.9 µM

O=S(=O)(F)C(F)(F)C(F)(F)C(F)(F)C(F)(F)F
not listed: [2] | [3] | [12] | [13] | [16]
inactive: all other assays above

CC(C)C(C)(N)C#N (configuration not stated)
inactive: [1] | [2] | [3] | [7] | [8] | [13] | [9] | [14] | [10]

CC(C)(C)c1ccccc1O
inactive: [2] | [3] | [6] | [7] | [9] | [10]
active: [1] 165 µM | [12] 63.4 µM | [8] 100 µM | [13] 100 µM | [14] 164 µM

O=C(O)CC(O)(CC(=O)O)C(=O)O
active: [12] 6.74 µM
not listed: [3] | [6] | [14] | [15] | [17] | [18]
inactive: all other assays above

CC(C)(C#N)N=NC(C)(C)C#N
not listed: [5] | [14] | [15] | [16] | [17] | [18]
inactive: all other assays above

Reference: PubChem BioAssay (EPA / NIEHS)
